Results taken from PubChem BioAssay AID1159580 (chemical genetic matrix, 2015).
Several values for one entry are separate records, joined by “and”; a condition that tells them apart may be missing. Equal values may be shown once. Out of some 5,500 compounds screened, about 2,000 (36%) were called active. Roughly 18% stayed inconclusive and do not appear here. Rule as the data show it: active = normalized growth mostly below about 0.91 (no sharp cut-off); inconclusive = no clear call, values can overlap the other calls; inactive = mostly above about 0.92. The list shows a part of the results.

Assay: chemical genetic growth profiling, strain panel (AID 1159580);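 also: tested at 20 µM; growth read once vehicle control cultures reached saturation at 30 °C; 1 = growth at the plate median or of vehicle wells; lower values mean less growth of the strain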
Conditions: S. cerevisiae deletion strains, growth OD

Measured: normalized growth

CS(=O)(=O)c1ccc(C2=C(c3ccccc3)C(=O)OC2)cc1
inactive: locus YAL013W, strain DEP1, hits give low values 0.996 | locus YAL021C, strain ccr4, hits give low values 0.955 | locus YAL026C, strain drs2, hits give low values 0.985 | locus YAL030W, strain snc1, hits give low values 0.971 | locus YBL061C, strain skt5, hits give low values 0.972 | locus YBR009C, strain hhf1, hits give low values 0.959 | locus YBR021W, strain FUR4, hits give low values 0.986 | locus YBR023C, strain chs3, hits give low values 0.979 | locus YBR171W, strain sec66, hits give low values 0.983 | locus YBR229C, strain ROT2, hits give low values 1 | locus YBR231C, strain swc5, hits give low values 1 | locus YBR279W, strain paf1, hits give low values 0.987 | locus YCL011C, strain gbp2, hits give low values 0.975 | locus YCL016C, strain dcc1, hits give low values 0.98 | locus YCL029C, strain bik1, hits give low values 0.994 | locus YCL061C, strain MRC1, hits give low values 0.986 | locus YCL069W, strain vba3, hits give low values 0.976 | locus YCR088W, strain abp1, hits give low values 0.985 | locus YDL005C, strain med2, hits give low values 0.983 | locus YDL035C, strain GPR1, hits give low values 0.973 | locus YDL040C, strain nat1, hits give low values 0.984 | locus YDL074C, strain BRE1, hits give low values 0.929 | locus YDL101C, strain DUN1, hits give low values 0.99 | locus YDL134C, strain PPH21, hits give low values 1.01 | locus YDL185W, strain tfp1, hits give low values 0.963 | locus YDL192W, strain arf1, hits give low values 0.98 | locus YDR001C, strain nth1, hits give low values 0.985 | locus YDR069C, strain doa4, hits give low values 0.967 | locus YDR101C, strain arx1, hits give low values 0.995 | locus YDR137W, strain rgp1, hits give low values 1.02 | locus YDR150W, strain NUM1, hits give low values 0.991 | locus YDR159W, strain sac3, hits give low values 0.968 | locus YDR162C, strain NBP2, hits give low values 0.979 | locus YDR195W, strain ref2 0.963 | locus YDR297W, strain sur2, hits give low values 0.983 | locus YDR318W, strain mcm21, hits give low values 0.983 | locus YDR334W, strain swr1, hits give low values 0.968 | locus YDR335W, strain msn5, hits give low values 0.982 | locus YDR388W, hits give low values 0.991 | locus YDR392W, strain spt3, hits give low values 0.954 | locus YDR502C, strain sam2, hits give low values 0.983 | locus YEL003W, strain gim4, hits give low values 0.977 | locus YEL037C, strain rad23, hits give low values 0.992 | locus YEL061C, strain CIN8 (second series), hits give low values 0.97 | locus YEL061C, strain CIN8, hits give low values 0.984 | locus YER015W, strain faa2, hits give low values 0.98 | locus YER016W, strain bim1, hits give low values 0.985 | locus YER110C, hits give low values 0.988 | locus YER111C, strain swi4, hits give low values 0.978 | locus YER155C, strain BEM2 (second series), hits give low values 0.98 | locus YER155C, strain BEM2, hits give low values 1.04 | locus YER167W, strain BCK2, hits give low values 0.989 | locus YFR010W, strain ubp6, hits give low values 0.961 | locus YGL078C, strain dbp3, hits give low values 0.996 | locus YGL086W, strain mad1, hits give low values 0.983 | locus YGL167C, strain pmr1, hits give low values 0.971 | locus YGL173C, strain kem1, hits give low values 0.989 | locus YGL227W, strain vid30, hits give low values 0.969 | locus YGL240W, strain doc1, hits give low values 0.975 | locus YGL248W, strain PDE1, hits give low values 1 | locus YGL253W, strain hxk2, hits give low values 0.987 | locus YGR078C, strain PAC10, hits give low values 0.957 | locus YGR135W, strain pre9, hits give low values 0.979 | locus YGR229C, strain SMI1, hits give low values 0.971 | locus YGR252W, strain gcn5, hits give low values 0.967 | locus YHR013C, strain ard1, hits give low values 0.971 | locus YHR027C, strain rpn1, hits give low values 0.963 | locus YHR030C, strain SLT2, hits give low values 0.994 and 1.03 | locus YHR079C, strain IRE1 (second series), hits give low values 0.992 | locus YHR079C, strain IRE1, hits give low values 1.03 | locus YHR094C, strain hxt1, hits give low values 0.984 | locus YHR129C, strain ARP1, hits give low values 1 | locus YHR142W, strain chs7, hits give low values 0.984 | locus YHR200W, strain rpn10, hits give low values 0.969 | locus YIL066C, strain RNR3, hits give low values 1.01 | locus YIL073C, strain SPO22, hits give low values 0.936 | locus YIL125W, strain kgd1, hits give low values 0.999 | locus YIR030C, strain dcg1, hits give low values 0.987 | locus YJL092W, strain hpr5, hits give low values 0.984 | locus YJL095W, strain BCK1 (second series), hits give low values 0.977 | locus YJL095W, strain BCK1, hits give low values 0.951 and 1.01 | locus YJL115W, strain asf1, hits give low values 0.962 | locus YJL129C, strain trk1, hits give low values 0.978 | locus YJL134W, strain LCB3, hits give low values 0.998 | locus YJL154C, strain vps35, hits give low values 0.991 | locus YJL164C, strain tpk1, hits give low values 0.965 | locus YJL166W, strain qcr8, hits give low values 0.986 | locus YJL168C, strain set2, hits give low values 0.993 | locus YJL187C, strain SWE1 (second series), hits give low values 0.989 | locus YJL187C, strain SWE1, hits give low values 0.981 | locus YJR043C, strain POL32, hits give low values 0.955
